Measurements taken from PubChem BioAssay (NCATS).
Inconclusive results are not listed. Active and inactive are the calls of the source. The call rests on the fitted dose curve; in most records, active means well fitted inhibition curve with a large enough effect; inconclusive means small, poorly fitted or top-dose-only effect; inactive means flat fitted curve, though single readings scatter.

Target: Tyrosyl-DNA phosphodiesterase 1 (Homo sapiens) (UniProt Q9NUW8)
Experiment: Confirmation Assay for Inhibitors of Tyrosyl-DNA Phosphodiesterase (TDP1) (AID 489007); further: nearly all actives have a fitted effect of over 40% in size
Conditions: recombinant human TDP1 enzymatic activity, dose-response
How it was run: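 Tdp1 1 nM + cpd, 15 min RT; add biotin/phosphotyrosine-FITC oligo 15 nM, 5 min RT; add AS donor/acceptor beads 10 ug/ml, 10 min RT; read AlphaScreen. No-enzyme wells = max signal.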
Potency means the concentration at half of the fitted maximal effect.

Sequence of Tyrosyl-DNA phosphodiesterase 1 (Homo sapiens) (Q9NUW8 whole entry, looked up): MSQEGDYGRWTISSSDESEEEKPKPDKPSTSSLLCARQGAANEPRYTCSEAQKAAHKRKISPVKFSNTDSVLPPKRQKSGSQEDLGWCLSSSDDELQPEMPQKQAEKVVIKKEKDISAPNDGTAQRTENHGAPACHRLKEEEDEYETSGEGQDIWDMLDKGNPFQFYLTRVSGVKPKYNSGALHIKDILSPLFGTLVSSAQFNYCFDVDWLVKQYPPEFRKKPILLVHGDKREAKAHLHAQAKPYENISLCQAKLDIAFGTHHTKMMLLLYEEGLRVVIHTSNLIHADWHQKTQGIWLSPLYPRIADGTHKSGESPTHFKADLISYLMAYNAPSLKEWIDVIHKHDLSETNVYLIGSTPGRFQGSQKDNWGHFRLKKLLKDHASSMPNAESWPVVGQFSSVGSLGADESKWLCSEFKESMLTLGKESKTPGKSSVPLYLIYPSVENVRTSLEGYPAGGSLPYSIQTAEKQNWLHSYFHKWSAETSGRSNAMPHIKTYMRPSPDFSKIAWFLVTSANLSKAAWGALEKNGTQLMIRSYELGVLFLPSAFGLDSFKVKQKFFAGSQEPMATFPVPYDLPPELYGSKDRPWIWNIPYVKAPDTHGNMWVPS

Cc1ccccc1-c1cncnc1N(C)Cc1ccco1
Potency: 3.16 µM (active)
